Screens as filed in PubChem BioAssay.
Many of the other results were omitted from the sample, so hits are more common in it than they were.
RmlCD inh mix = inhibitors of RmlC and RmlD coupled enzymes | RmlC/RmlD coupled enzyme inhibition, 384-well mixture HTS | inhibition, % at 5.5 µM | hit rate 0.39% among 110,000 | AID 1532; in the data active = inhibition above about 30%, passing the limit was not always enough; inconclusive = no clear call, values can overlap the other calls
HIV RNase H inh-1 = blocks HIV-1 RNase H cleavage of RNA/DNA duplex; P04585; RT-RNase H RNA/DNA duplex cleavage, fluorescence; inhibition, % at 10 µM; AID 565; hit rate 1.9% among 65,000; in the data active = inhibition above about 50%
HIV RNase H inh-2 = confirmation of HIV-1 reverse transcriptase RNase H inhibitors. Recombinant RT RNase H, fluorescent RNA/DNA duplex cleavage. shares compounds with HIV RNase H inh-1. hit rate 39% among 1,000. inhibition, % at 10 µM. AID 651; in the data active = inhibition above about 48%; inconclusive = no clear call, values can overlap the other calls
Large screens that a line does not name were inactive (follow-up assays come after a bar, where shown).

CC(C)C1C(C#N)=C(N)SC(N)=C1C#N	none
O=C(O)C(O)c1ccccc1 (configuration not stated)	none (no result: HIV RNase H inh-1)
CCCCN(CC)C(=O)c1cc2cc3ccc(OC)cc3nc2o1	none (no result: HIV RNase H inh-1)
CC(C)Sc1nc(-c2cccs2)nc2c1c(=O)n(C)c(=O)n2C	HIV RNase H inh-1 74 | HIV RNase H inh-2 90
Cc1ccc(NCN2C(=O)C3CC=C(Cl)CC3C2=O)cc1 (configuration not stated)	none (no result: HIV RNase H inh-1)
CCc1ccc(NC(=O)c2ccc3c(c2)C(=O)N(CCOC)C3Nc2ccc(CC)cc2)cc1 (configuration not stated)	none (no result: HIV RNase H inh-1)
COc1cc(OC)c(C2CC(=O)N3CN(c4ccccc4)CSC3=C2C#N)cc1OC (configuration not stated)	none
CC(C)(O)C#Cc1ccc(C(=O)NCc2cccs2)s1	HIV RNase H inh-1 64.8 | HIV RNase H inh-2 inactive
Cc1ccc(NC(=O)NCCCc2ccccc2)cc1	none (no result: HIV RNase H inh-1)
COC(=O)c1sccc1NC(=O)c1ccc(Br)s1	none (no result: HIV RNase H inh-1)
CC(=O)c1ccc(C#CC(C)(C)O)s1	none
O=C(NCc1cccc(Br)c1)C1CC(c2ccccc2[N+](=O)[O-])=NO1 (configuration not stated)	none (no result: HIV RNase H inh-1)
COc1ccc(C(=O)c2ccc(OC)c3cccc(O)c23)cc1OC	none (no result: HIV RNase H inh-1)
Cn1c(=O)c2c(SCC(=O)NCC3CCCO3)nc(-c3cccs3)nc2n(C)c1=O (configuration not stated)	none (no result: RmlCD inh mix)
COc1cc(C(c2nnnn2C2CCCC2)N2CCc3ccccc3C2)ccc1O (configuration not stated)	HIV RNase H inh-1 51 | HIV RNase H inh-2 inactive
Cc1cc(NC(=O)CSc2nc(C(C)C)nc3sc4c(c23)CCCC4)no1	HIV RNase H inh-1 70.2 | HIV RNase H inh-2 inactive
O=C(c1ccc2nc(-c3ccco3)c(-c3ccco3)nc2c1)N1CCC2(CC1)OCCO2	HIV RNase H inh-1 75 (no result: RmlCD inh mix) | HIV RNase H inh-2 inactive
COCCCNS(=O)(=O)c1ccc(S(=O)(=O)N2CCCC2)cc1	none (no result: HIV RNase H inh-1)
Cc1oc(/N=C/c2ccccc2O)c(C#N)c1C	none
CCCc1[nH][nH]c(=O)c1C(c1ccccc1)C(C#N)C#N (configuration not stated)	none
CC1CCN(S(=O)(=O)c2ccc(NC(=O)Cn3nnc(-c4ccccc4)n3)cc2)CC1	HIV RNase H inh-1 69.6 | HIV RNase H inh-2 68.4
Cc1cccc(-c2csc(NC(=O)c3cnccn3)c2C(=O)OC(C)C)c1	none (no result: HIV RNase H inh-1)
CN=C(c1ccco1)n1c(=S)nc(-c2ccco2)n(C)c1=S	HIV RNase H inh-1 55.5 | HIV RNase H inh-2 inconclusive
O=C(O)C(O)c1ccco1 (configuration not stated)	HIV RNase H inh-1 57 (no result: RmlCD inh mix) | HIV RNase H inh-2 inactive
O=C1C2ON(c3ccc(Br)cc3)C(c3cccnc3)C2C(=O)N1C1CCCCC1 (configuration not stated)	HIV RNase H inh-1 64.3 (no result: RmlCD inh mix) | HIV RNase H inh-2 inactive
CC(C)[C@H](NC(=O)OC(C)(C)C)c1nnc(SCC(=O)Nc2ccc(Br)cc2)o1	none
CC(C)C(=O)Nc1ccc(-c2csc(-c3ccccc3)n2)cc1	none (no result: HIV RNase H inh-1)
Cc1cc(NC(=O)CSc2nc3sc4c(c3c(=O)n2C)CCCC4)no1	none (no result: RmlCD inh mix)
O=C(CCCCCn1c(=S)[nH]c2cc3c(cc2c1=O)OCO3)N1CCN(Cc2ccccc2)CC1	HIV RNase H inh-1 68
CC(C)N=c1cc2n(-c3ccc(Cl)cc3)c3ccccc3nc-2cc1Nc1ccc(Cl)cc1	none
CC(C)OC(=O)c1nn2c(C(F)(F)F)cc(-c3ccc(Br)o3)nc2c1Br	HIV RNase H inh-1 66 | HIV RNase H inh-2 inactive
Cc1nc(C)c(C(=O)Nc2nc3c(C)cccc3s2)o1	HIV RNase H inh-1 86.4 | HIV RNase H inh-2 68.0
CCOC(=O)C(C(C)=O)c1c(Br)c(O)c(O)c2c(C(=O)c3ccc(C)cc3)coc12 (configuration not stated)	HIV RNase H inh-1 95 | HIV RNase H inh-2 63
CCOC(=O)CN1C(=O)N[C@@H](CCc2ccccc2)[C@@H](C(=O)OC)[C@H]1C	none (no result: HIV RNase H inh-1)
Cc1cc2cc(CN(Cc3ccc4c(c3)OCO4)C(=O)c3ccco3)c(=O)[nH]c2cc1C	none
CC1(C)CC(=O)C(C(c2ccco2)C2C(=O)CC(C)(C)CC2=O)C(=O)C1	HIV RNase H inh-1 69 | HIV RNase H inh-2 inactive
COC(=O)c1c(-c2cccnc2)csc1NC(=O)c1cc(C)on1	HIV RNase H inh-1 86 | HIV RNase H inh-2 inconclusive
CN(C)/C=C1\C(=O)c2ccc(N(C)C)nc2CC1c1ccccc1 (configuration not stated)	none (no result: RmlCD inh mix)
COc1ccc(N2CCN(c3ncnc4c3cnn4-c3ccc(C)cc3C)CC2)cc1	none
O=C1CC(NCc2ccc3c(c2)OCO3)C(=O)N1CCc1ccccc1 (configuration not stated)	none
CCC(C)(C)n1nnnc1C(c1ccc(C)cc1)N(Cc1ccco1)Cc1cccs1 (configuration not stated)	none (no result: HIV RNase H inh-1)
CCc1ccccc1N1CSC2=C(C#N)C(c3cc(OC)c(OC)cc3OC)CC(=O)N2C1 (configuration not stated)	HIV RNase H inh-1 79 | HIV RNase H inh-2 63
CCCNC(=O)c1onc(CSc2ccc(Cl)cc2)c1C(=O)NCCC(C)C	none (no result: HIV RNase H inh-1)
Cc1cc(=O)n2nc(N3CCC(C(=O)NCCC4=CCCCC4)CC3)sc2n1	none (no result: RmlCD inh mix)
Cc1ccc(C)n1-c1ccc(-c2nnc3n2CCCCC3)s1	none (no result: RmlCD inh mix)
COC(=O)C1=C(N)Oc2cc(C)n(CCN3CCOCC3)c(=O)c2C1c1cccnc1 (configuration not stated)	none
CCc1ccc(-c2cc(C(F)(F)F)n3nc(C(=O)Nc4c(C)nn(Cc5ccccc5C)c4C)cc3n2)s1	none (no result: HIV RNase H inh-1)
COc1ccc(CCNC(=O)c2ccc3nc(-c4ccco4)c(-c4ccco4)nc3c2)cc1OC	HIV RNase H inh-1 93 (no result: RmlCD inh mix) | HIV RNase H inh-2 inactive
CC(C)(C)[C@H]1C=C(C(N)=O)O[C@@H](OCc2ccc(CO)cc2)C1	none (no result: HIV RNase H inh-1)
Cc1nn(C(=O)c2cccs2)c(C)c1CN1C(=O)c2ccccc2C1=O	HIV RNase H inh-1 64
CCCCn1c(CN2C(=O)c3ccccc3C2=O)nc2ccccc2c1=O	HIV RNase H inh-1 90.0 | HIV RNase H inh-2 54.3
Cc1ccc(C2C(C#N)=C(N)SC(N)=C2C#N)c(C)c1	HIV RNase H inh-1 83.1 | HIV RNase H inh-2 inactive
Oc1ccc2c(c1)C1CCCC1(N1CCOCC1)O2 (configuration not stated)	HIV RNase H inh-1 68 | HIV RNase H inh-2 inactive
C#CCOCCOCCOCCNc1nc(N2CCN(C(=O)C([C@@H](C)CC)n3cc(C(N)Cc4ccc(O)cc4)nn3)CC2)nc(N2CCN(C(=O)[C@H](CCC(=O)O)n3cc(C(N)Cc4ccc(O)cc4)nn3)CC2)n1 (some centres not stated)	none (no result: HIV RNase H inh-1)
COc1ccc(C(=O)Nc2oc(-c3ccccc3)c(-c3ccccc3)c2C#N)cc1	none (no result: HIV RNase H inh-1)
O=C(Nc1cc(N2CCOCC2)ncn1)Nc1cccc2ccccc12	none
O=C1c2ccccc2C(=O)N1Cc1nc2ccccc2c(=O)n1CCCn1ccnc1	none
O=C(NC1CCCCC1)NC1(C(=O)NCCCN2CCOCC2)CCCCC1	none
Cn1nnnc1SCC1=C(C(=O)O)N2C(=O)[C@@H](NC(=O)[C@H](O)c3ccccc3)[C@H]2SC1	HIV RNase H inh-1 61
Cc1ccc(C)c(S(=O)(=O)Nc2ccc3sc(C)nc3c2)c1	none (no result: HIV RNase H inh-1)
CCC1Oc2ccc(C)cc2N(CC(=O)N(Cc2ccc(C)o2)C2CC(C)(C)NC(C)(C)C2)C1=O (configuration not stated)	none (no result: HIV RNase H inh-1)
Cc1cc2nn(-c3cccc4ccccc34)nc2cc1N	HIV RNase H inh-1 67 | HIV RNase H inh-2 inactive
CCOc1ccccc1C(=O)N(CN1CCCC1=O)c1cccc(Cl)c1	none
Cc1ccc(C2CC(=O)N3CN(Cc4ccco4)CSC3=C2C#N)cc1 (configuration not stated)	none
CCOC(=O)c1c(NC(C)=O)sc2c1CCC(C=NCCCN(CC)CC)=C2Sc1ccccc1	none (no result: HIV RNase H inh-1)
CCc1cccc(CC)c1NC(=O)C1CC(=O)N(c2ccc3c(c2)OCCO3)C1 (configuration not stated)	none (no result: HIV RNase H inh-1)
Cc1ccc(C2C(C#N)=C(N)SC(N)=C2C#N)cc1	HIV RNase H inh-1 66.9 (no result: RmlCD inh mix) | HIV RNase H inh-2 inactive
Cn1c2ccccc2c2nnc(SCN3C(=O)c4ccccc4C3=O)nc21	none (no result: RmlCD inh mix)
CCn1c(=O)cc(SCC(=O)N2CCOCC2)c2ccccc21	none
